An excerpt weighted towards active compounds, which were near 17% of everything screened.
TDP1 cell CPT = qHTS for Inhibitors of human tyrosyl-DNA phosphodiesterase 1 (TDP1): qHTS in cells in presence of CPT; 12% of 420,000 active; chicken DT40 Tdp1-/-;hTDP1 cells + 20 nM CPT, ATP luminescence, 48 h; AID 686979, 2013; Potency, µM (doses to about 46.2 µM), hits mostly inhibitors; also: nearly all actives have a fitted effect of over 55% in size
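Chicken DT40 Tdp1-/- cells complemented with human TDP1, 400 cells/well, exposed to compounds plus 20 nM camptothecin for at least 48 h at 37 C; viability read as ATP content by CellTiter-Glo luminescence.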
ClpP mod = qHTS Assay for Activators of ClpP; ATP-dependent Clp protease proteolytic subunit (Bacillus subtilis (strain 168)), P80244; purified B. subtilis ClpP, FRET peptide cleavage, 20 min; Potency, µM (series often up to 57.5 µM); 1.9% of 340,000 active; AID 651965, 2013; active = well fitted falling curve with a large enough effect; inconclusive = small, poorly fitted or top-dose-only effect; inactive = no such curve, though single readings can be large or run the other way; also: the source files actives as falling curves though it sought activators and does not explain the sign; nearly all actives have a fitted effect of over 65% in size
Target sequence (P80244 whole entry, looked up): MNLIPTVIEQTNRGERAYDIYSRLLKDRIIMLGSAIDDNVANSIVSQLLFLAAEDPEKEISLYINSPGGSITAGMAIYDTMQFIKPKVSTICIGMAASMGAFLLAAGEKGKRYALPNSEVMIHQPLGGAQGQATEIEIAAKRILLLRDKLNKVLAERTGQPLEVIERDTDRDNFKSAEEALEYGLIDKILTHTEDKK
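Buffer: 100 mM Tris/HCl pH8, 100 mM KCl, 0.05% low protease BSA, 2.5% glycerol, 0.01% Tween-20. ClpP 10 microg/mL final; 20 min RT; delta FRET normalized to ADEP and DMSO controls.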
TDP1 inh = qHTS Assay for Inhibitors of Tyrosyl-DNA Phosphodiesterase (TDP1); Tyrosyl-DNA phosphodiesterase 1 (Homo sapiens), Q9NUW8; Potency, µM (series often up to 130 µM), most hits filed as inhibitors; recombinant TDP1, AlphaScreen DNA substrate cleavage; 0.28% of 350,000 active; AID 485290, 2010; also: nearly all actives have a fitted effect of over 40% in size
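Recombinant human Tdp1 (E. coli-expressed, 1 nM final) preincubated with compounds 15 min at room temperature, then 5'-biotin/3'-phosphotyrosine-FITC DNA substrate (15 nM final) added for 5 min. AlphaScreen beads (10 ug/ml final) added 10 min; cleavage lowers signal.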
TDP1 cell noCPT = qHTS for Inhibitors of human tyrosyl-DNA phosphodiesterase 1 (TDP1): qHTS in cells in absence of CPT; DT40 Tdp1-/- hTDP1 cells, no CPT, ATP luminescence, 48 h; AID 686978, 2013; 15% of 420,000 active; Potency, µM (doses to about 46.2 µM), most hits filed as inhibitors; also: nearly all actives have a fitted effect of over 55% in size
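Growth of hTDP1-complemented DT40 Tdp1-knockout cells is measured by ATP luminescence after at least 48 hr compound exposure at 37 °C, with DMSO substituting for the 20 nM CPT used in the parallel screen.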
Each line names hits and unclear results; the compound was inactive in the other large screens; ! = repeats disagree. Unless noted, calls follow the shape of the dose curve; as a rule, active = well fitted curve in the direction sought with a large enough effect; inconclusive = small, poorly fitted or top-dose-only effect, or another doubt; inactive = no such curve, though single readings can be large; an effect the other way counts as inactive or inconclusive.

Cc1cc(C)nc(NC(=O)/C=C/c2ccccc2Cl)c1	TDP1 cell noCPT inconclusive
CC1CCN(c2nc3ccccc3nc2SCC(=O)Nc2ccccc2C(C)C)CC1	TDP1 cell CPT 18.4µM, TDP1 cell noCPT inconclusive
O=C(NN1C(=O)c2ccccc2NC1c1ccc([N+](=O)[O-])o1)c1ccc([N+](=O)[O-])cc1 (centres undefined)	TDP1 cell CPT 18µM, TDP1 cell noCPT 8.2µM (no result: ClpP mod)
Cc1ccc(NC(=O)CN2CCC(NC(=O)C3CCCCC3)CC2)c(Br)c1	TDP1 cell CPT inconclusive, TDP1 cell noCPT 20.6µM
CCC(C)(C)NC(=O)C(c1ccccc1)N(Cc1cccs1)C(=O)Cn1nnc2ccccc21 (centres undefined)	TDP1 cell CPT 18.4µM, TDP1 cell noCPT inconclusive (no result: TDP1 inh)
COc1cc(C2CC(=O)Oc3cc(C)c(Cl)c(C)c32)cc(OC)c1OC (centres undefined)	TDP1 cell CPT inconclusive, TDP1 cell noCPT inconclusive
CCCCCCN1CC(O)=C(c2nc3ccccc3[nH]2)C1=N	none
Cc1noc(/C=C/c2cccnc2)c1[N+](=O)[O-]	TDP1 cell CPT 20.6µM, TDP1 cell noCPT 13µM (no result: TDP1 inh)
CCOC(=O)N1CCC(Nc2cc(C)nc3c(-c4ccccc4OC)c(C)nn23)CC1	TDP1 cell CPT 5.8µM, ClpP mod inconclusive, TDP1 cell noCPT 9.2µM
CC(=O)Nc1ccc(Nc2ccc(S(=O)(=O)C(F)(F)F)cc2[N+](=O)[O-])cc1	TDP1 cell CPT inconclusive, TDP1 cell noCPT 21µM
COc1ccc(CNC(=O)C[C@H]2C[C@H](C(=O)N(C(C)C)C(C)C)[C@@]3(C)c4[nH]c5cc(-c6ccco6)ccc5c4CCN3C2=O)cc1OC	TDP1 cell CPT 18µM, TDP1 cell noCPT inconclusive
O=C(NCC1COc2ccccc2O1)c1ccc(Cl)c(S(=O)(=O)N2CCCC2)c1 (centres undefined)	TDP1 cell CPT inconclusive, TDP1 cell noCPT inconclusive
CC(=O)Nc1ccccc1-c1nc(CNC(=O)c2ccc(F)c(F)c2)c(C)o1	none (no result: ClpP mod, TDP1 inh)
Cc1ccc2c(c1)cc(CN(Cc1ccco1)C(=O)N1CCOCC1)c1nnnn12	TDP1 cell CPT inconclusive
CCOc1ccc(C2=CS/C(=C(\C#N)c3nnc4n3CCCCC4)N2CC)cc1	TDP1 cell CPT inconclusive, TDP1 cell noCPT 23µM
O=C(NCc1ccncc1)Nc1ccc(Cc2ccc(NC(=O)NCc3ccncc3)cc2)cc1	TDP1 cell CPT inconclusive, TDP1 cell noCPT 10µM (no result: TDP1 inh)
C=CCC[C@H](Cc1ccc(F)cc1)C(=O)OC[C@@H](Cc1c[nH]c2ccccc12)NC(=O)[C@@H](CC=C)CC(=O)N(CCO)Cc1ccccc1	TDP1 cell CPT inconclusive, TDP1 cell noCPT inconclusive
CC1=C(C(=O)N(C)C)CC(CC(=O)NC2CCCCC2)C(=O)N1Cc1ccc(C(C)(C)C)cc1 (centres undefined)	TDP1 cell CPT inconclusive, TDP1 cell noCPT inconclusive (no result: TDP1 inh)
CCN(CC(=O)Nc1ccc(NC(C)=O)cc1)C(=O)/C=C/c1cn(-c2ccccc2)nc1-c1ccc(C)cc1	TDP1 cell CPT inconclusive, TDP1 cell noCPT 20.6µM
CCOC(=O)c1c(NC(=O)C2c3ccccc3Oc3ccccc32)sc(C)c1C	TDP1 cell CPT inconclusive, TDP1 cell noCPT 20.6µM
COc1ccc(/C=N/NC(=O)CN(CCc2ccccc2)S(=O)(=O)c2ccc(NC(C)=O)cc2)cc1OC	TDP1 cell CPT inconclusive, TDP1 cell noCPT inconclusive
CC(C)[C@H](NC(=O)[C@H](CCCN=C(N)N)NC(=O)NC(Cc1ccccc1)C(=O)O)C(=O)NC(C=O)CCCN=C(N)N (some centres undefined)	none
CCOC(=O)c1cc(-c2ccccc2)n(CCCC(=O)Nc2ccc(CC)cc2)c1C	TDP1 cell CPT inconclusive, ClpP mod inconclusive, TDP1 cell noCPT inconclusive
COC(=O)Cc1ccc(NC(=S)N2CCN(c3ccc(F)cc3)CC2)cc1	TDP1 cell CPT 12µM, TDP1 cell noCPT 5.2µM
C[N+]1(CC(=O)NNc2c3ccccc3nc3ccccc23)CCOCC1	none (no result: TDP1 cell CPT, ClpP mod, TDP1 cell noCPT)
CC(C)NC(=O)CSc1nc2ccccc2nc1N1CCCCC1	TDP1 cell CPT inconclusive, TDP1 cell noCPT inconclusive
O=C(NCC1CCCO1)c1cc(-c2ccc(F)cc2)no1 (centres undefined)	TDP1 cell CPT inconclusive, TDP1 cell noCPT inconclusive
CCCCC[C@@H](/C=C/C1C(=O)C=C[C@H]1C/C=C\CCCC(=O)O)OC(C)=O (some centres undefined)	TDP1 cell CPT 21µM, TDP1 cell noCPT 23µM (no result: TDP1 inh)
CCOc1ccc(S(=O)(=O)N2CCOCC2)cc1NC(=O)CN1C(=O)NC(C)(c2ccccc2)C1=O (centres undefined)	none (no result: TDP1 inh)
CCO/C(C)=N/n1c2nc3ccccc3nc2c2c(=O)n(C3CCCC3)c(C)nc21	TDP1 cell CPT 18µM, TDP1 cell noCPT 15µM
CC(=O)N1N=C(c2cccc(NS(=O)(=O)c3ccc(C)cc3)c2)CC1c1ccco1 (centres undefined)	TDP1 cell CPT inconclusive, TDP1 cell noCPT inconclusive
C[N+]1(CC(=O)c2ccc(-c3ccccc3)cc2)CCOCC1	TDP1 cell CPT inconclusive (no result: TDP1 inh)

Screening data from PubChem BioAssay.
